The source of these data is ChEMBL document CHEMBL2218924, “A broad activity screen in support of a chemogenomic map for kinase signalling research and drug discovery” (Biochem J, 2013).

Assay [1] deals with Tyrosine-protein kinase SYK (Homo sapiens) (UniProt P43405). The settings on record: at 10 µM.
Assay [2] concerns the target T1, Mitogen-activated protein kinase kinase kinase 7 (Homo sapiens) (UniProt O43318).
T1 sequence (whole entry): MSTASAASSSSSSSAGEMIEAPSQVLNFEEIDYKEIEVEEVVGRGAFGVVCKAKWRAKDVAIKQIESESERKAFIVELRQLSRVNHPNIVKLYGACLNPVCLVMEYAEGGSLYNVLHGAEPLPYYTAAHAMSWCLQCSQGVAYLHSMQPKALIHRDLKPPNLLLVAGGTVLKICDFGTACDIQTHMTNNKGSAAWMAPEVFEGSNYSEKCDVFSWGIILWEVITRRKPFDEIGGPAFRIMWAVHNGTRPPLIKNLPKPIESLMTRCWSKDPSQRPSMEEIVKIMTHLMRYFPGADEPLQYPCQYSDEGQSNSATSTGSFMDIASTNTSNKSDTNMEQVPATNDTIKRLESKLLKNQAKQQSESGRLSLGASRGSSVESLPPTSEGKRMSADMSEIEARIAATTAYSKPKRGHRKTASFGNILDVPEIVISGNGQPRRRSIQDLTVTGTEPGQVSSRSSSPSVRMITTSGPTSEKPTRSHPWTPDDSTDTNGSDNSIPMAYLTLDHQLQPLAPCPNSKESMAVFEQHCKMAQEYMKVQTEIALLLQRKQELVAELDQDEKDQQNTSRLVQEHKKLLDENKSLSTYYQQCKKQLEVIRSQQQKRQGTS
Particulars: at 1 µM.

Assay [3] has as its target T1, Mitogen-activated protein kinase kinase kinase 7 (Homo sapiens). The settings on record: at 10 µM.
Assay [4] addresses T2, Serine/threonine-protein kinase TAO1 (Homo sapiens) (UniProt Q7L7X3).
T2 sequence (whole entry): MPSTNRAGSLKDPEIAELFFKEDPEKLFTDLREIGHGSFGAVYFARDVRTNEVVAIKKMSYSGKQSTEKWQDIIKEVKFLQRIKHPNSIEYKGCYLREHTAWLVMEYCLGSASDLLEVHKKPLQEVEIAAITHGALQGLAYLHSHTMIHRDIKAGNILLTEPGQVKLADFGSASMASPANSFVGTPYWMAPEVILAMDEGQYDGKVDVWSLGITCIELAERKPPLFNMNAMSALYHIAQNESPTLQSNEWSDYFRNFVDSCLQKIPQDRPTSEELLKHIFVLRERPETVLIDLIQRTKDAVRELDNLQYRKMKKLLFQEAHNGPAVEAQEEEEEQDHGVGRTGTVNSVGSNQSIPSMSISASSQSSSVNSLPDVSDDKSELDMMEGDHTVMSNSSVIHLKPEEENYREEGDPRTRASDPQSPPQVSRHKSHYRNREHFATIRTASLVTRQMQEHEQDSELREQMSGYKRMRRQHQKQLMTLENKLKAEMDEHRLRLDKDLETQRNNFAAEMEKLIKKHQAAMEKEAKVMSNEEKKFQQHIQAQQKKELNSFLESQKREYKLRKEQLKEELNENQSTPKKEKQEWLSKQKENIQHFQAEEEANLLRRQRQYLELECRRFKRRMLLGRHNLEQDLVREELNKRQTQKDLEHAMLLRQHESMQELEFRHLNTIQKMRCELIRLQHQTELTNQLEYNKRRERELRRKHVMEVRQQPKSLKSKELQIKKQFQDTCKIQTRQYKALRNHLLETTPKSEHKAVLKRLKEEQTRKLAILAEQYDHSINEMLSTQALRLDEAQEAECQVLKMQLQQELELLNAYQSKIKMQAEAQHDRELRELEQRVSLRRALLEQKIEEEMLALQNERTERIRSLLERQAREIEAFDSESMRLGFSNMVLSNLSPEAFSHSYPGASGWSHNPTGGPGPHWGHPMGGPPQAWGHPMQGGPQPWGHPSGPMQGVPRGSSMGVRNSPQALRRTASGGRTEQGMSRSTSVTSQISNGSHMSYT
The settings on record: at 1 µM.

Assay [5] addresses T2, Serine/threonine-protein kinase TAO1 (Homo sapiens). Particulars: at 10 µM.
Assay [6] has as its target T3, Serine/threonine-protein kinase TAO2 (Homo sapiens) (UniProt Q9UL54).
T3 sequence (whole entry): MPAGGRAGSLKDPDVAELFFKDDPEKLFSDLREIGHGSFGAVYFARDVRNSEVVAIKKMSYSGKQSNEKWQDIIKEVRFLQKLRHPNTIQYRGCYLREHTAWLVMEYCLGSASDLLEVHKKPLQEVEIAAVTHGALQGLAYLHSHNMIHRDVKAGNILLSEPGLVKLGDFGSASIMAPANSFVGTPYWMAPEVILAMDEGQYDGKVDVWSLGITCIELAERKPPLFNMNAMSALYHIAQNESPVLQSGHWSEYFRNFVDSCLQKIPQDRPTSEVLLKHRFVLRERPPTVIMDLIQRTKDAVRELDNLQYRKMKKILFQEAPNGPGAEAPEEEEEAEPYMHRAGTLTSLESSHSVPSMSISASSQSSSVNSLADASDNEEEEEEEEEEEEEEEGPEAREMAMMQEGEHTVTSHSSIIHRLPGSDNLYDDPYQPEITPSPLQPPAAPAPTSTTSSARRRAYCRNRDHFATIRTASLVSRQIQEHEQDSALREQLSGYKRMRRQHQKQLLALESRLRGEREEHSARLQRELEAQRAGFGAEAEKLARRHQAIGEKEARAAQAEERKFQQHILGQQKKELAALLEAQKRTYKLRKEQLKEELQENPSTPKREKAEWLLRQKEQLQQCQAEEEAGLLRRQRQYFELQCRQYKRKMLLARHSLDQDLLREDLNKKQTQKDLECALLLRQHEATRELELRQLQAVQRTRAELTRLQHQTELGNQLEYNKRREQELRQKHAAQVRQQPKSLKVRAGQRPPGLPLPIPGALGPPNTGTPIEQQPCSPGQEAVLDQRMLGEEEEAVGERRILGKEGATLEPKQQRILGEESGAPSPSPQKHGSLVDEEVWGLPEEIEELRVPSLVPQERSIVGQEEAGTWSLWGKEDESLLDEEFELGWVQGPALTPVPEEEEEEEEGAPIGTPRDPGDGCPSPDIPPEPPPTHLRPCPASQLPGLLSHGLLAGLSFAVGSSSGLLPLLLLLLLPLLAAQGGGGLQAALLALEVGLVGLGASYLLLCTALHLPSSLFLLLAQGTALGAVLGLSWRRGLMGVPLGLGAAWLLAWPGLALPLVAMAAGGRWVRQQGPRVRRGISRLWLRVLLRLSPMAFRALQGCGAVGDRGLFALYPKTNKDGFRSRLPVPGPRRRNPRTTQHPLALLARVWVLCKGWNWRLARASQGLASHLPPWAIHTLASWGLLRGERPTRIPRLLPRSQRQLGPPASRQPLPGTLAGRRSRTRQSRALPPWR
Particulars: at 1 µM.

The target of assay [7] is T3, Serine/threonine-protein kinase TAO2 (Homo sapiens). Particulars: at 10 µM.
The target of assay [8] is T4, Serine/threonine-protein kinase TAO3 (Homo sapiens) (UniProt Q9H2K8).
T4 sequence (whole entry): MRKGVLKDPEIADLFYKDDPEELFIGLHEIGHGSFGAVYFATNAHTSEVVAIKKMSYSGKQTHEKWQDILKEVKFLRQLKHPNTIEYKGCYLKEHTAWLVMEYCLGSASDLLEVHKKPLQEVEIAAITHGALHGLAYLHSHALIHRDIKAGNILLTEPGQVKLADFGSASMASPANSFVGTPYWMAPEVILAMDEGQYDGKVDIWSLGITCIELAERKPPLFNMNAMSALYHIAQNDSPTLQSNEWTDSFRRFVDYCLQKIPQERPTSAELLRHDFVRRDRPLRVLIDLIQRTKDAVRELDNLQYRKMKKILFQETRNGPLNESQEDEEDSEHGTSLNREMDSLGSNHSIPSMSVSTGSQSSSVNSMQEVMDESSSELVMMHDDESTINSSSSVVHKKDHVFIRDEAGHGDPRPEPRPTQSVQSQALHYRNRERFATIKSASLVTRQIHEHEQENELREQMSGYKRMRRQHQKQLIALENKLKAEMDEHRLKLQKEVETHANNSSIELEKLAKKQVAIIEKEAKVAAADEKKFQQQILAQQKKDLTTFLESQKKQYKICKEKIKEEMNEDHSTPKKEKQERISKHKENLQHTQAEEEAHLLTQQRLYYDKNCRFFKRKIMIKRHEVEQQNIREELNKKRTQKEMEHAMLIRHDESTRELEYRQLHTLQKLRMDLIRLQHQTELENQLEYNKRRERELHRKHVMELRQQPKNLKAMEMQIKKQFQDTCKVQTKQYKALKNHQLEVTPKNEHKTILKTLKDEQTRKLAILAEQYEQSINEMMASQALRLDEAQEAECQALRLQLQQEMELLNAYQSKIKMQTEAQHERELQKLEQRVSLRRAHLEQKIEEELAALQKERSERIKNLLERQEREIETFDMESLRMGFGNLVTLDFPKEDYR
Particulars: at 1 µM.

In assay [9] the target is T4, Serine/threonine-protein kinase TAO3 (Homo sapiens). Particulars: at 10 µM.
Assay [10] addresses T5, Serine/threonine-protein kinase TBK1 (Homo sapiens) (UniProt Q9UHD2).
T5 sequence (whole entry): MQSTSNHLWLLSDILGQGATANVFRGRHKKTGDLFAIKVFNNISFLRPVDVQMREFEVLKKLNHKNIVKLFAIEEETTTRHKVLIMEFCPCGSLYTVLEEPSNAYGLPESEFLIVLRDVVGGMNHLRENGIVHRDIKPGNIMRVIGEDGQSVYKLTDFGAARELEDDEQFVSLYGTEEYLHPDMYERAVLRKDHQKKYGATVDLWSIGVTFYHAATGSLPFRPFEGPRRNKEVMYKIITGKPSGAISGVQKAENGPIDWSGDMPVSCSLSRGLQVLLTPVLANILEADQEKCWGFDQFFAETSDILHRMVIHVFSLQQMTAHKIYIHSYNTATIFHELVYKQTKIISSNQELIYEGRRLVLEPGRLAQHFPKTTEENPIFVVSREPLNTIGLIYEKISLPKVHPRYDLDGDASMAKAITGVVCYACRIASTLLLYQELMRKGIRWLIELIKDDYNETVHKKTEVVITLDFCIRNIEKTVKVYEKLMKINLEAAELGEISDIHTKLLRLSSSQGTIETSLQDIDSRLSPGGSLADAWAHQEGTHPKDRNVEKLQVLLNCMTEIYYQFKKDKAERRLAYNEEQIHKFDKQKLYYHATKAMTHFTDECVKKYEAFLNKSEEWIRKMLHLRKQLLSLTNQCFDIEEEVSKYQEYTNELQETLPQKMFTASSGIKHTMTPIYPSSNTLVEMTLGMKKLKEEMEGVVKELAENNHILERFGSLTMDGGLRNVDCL
Particulars: at 1 µM.

Assay [11] deals with T5, Serine/threonine-protein kinase TBK1 (Homo sapiens). The settings on record: at 10 µM.
For assay [12], the target named is T6, TGF-beta receptor type-1 (Homo sapiens) (UniProt P36897).
T6 sequence (whole entry): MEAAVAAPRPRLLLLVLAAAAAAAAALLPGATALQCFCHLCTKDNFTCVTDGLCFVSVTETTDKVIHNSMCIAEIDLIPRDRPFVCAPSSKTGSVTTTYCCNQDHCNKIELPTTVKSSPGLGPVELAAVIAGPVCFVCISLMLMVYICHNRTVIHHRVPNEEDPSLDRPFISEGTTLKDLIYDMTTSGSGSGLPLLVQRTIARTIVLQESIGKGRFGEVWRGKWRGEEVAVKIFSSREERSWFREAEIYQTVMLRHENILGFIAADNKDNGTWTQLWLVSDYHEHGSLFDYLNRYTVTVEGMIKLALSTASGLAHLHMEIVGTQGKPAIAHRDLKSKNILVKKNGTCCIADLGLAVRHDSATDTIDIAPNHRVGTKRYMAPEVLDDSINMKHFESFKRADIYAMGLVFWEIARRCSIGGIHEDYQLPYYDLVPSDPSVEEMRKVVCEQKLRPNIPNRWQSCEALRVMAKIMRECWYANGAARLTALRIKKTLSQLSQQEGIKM
Particulars: at 1 µM.

Assay [13] has as its target T6, TGF-beta receptor type-1 (Homo sapiens). The settings on record: at 10 µM.
Assay [14] concerns the target Insulin-like growth factor 1 receptor (Homo sapiens) (UniProt P08069). Particulars: at 10 µM.
Assay [15] deals with T7, Inhibitor of nuclear factor kappa-B kinase subunit beta (Homo sapiens) (UniProt O14920).
T7 sequence (whole entry): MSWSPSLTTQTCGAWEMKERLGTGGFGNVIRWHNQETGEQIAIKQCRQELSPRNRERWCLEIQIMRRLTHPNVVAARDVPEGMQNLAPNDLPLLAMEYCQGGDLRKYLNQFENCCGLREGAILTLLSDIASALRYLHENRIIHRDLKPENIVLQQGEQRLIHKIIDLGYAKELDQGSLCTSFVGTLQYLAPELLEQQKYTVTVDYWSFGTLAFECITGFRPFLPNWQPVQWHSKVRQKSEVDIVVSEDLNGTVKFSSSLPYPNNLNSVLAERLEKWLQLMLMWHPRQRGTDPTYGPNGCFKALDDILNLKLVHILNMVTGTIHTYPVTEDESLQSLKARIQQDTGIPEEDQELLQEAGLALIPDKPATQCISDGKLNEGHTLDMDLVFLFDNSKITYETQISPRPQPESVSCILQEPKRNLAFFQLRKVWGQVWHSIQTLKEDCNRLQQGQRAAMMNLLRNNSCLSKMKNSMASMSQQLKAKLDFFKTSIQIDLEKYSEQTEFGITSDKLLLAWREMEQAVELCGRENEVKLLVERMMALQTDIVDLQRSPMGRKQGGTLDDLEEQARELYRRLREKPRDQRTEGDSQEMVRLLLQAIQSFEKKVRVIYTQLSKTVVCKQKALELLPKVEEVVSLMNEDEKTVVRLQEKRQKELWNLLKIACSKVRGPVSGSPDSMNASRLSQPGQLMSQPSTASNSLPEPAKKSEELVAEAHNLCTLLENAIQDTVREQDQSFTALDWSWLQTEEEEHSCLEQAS
Particulars: at 10 µM.

Insulin-like growth factor 1 receptor (Homo sapiens), sequence (P08069 31-736 limits assumed): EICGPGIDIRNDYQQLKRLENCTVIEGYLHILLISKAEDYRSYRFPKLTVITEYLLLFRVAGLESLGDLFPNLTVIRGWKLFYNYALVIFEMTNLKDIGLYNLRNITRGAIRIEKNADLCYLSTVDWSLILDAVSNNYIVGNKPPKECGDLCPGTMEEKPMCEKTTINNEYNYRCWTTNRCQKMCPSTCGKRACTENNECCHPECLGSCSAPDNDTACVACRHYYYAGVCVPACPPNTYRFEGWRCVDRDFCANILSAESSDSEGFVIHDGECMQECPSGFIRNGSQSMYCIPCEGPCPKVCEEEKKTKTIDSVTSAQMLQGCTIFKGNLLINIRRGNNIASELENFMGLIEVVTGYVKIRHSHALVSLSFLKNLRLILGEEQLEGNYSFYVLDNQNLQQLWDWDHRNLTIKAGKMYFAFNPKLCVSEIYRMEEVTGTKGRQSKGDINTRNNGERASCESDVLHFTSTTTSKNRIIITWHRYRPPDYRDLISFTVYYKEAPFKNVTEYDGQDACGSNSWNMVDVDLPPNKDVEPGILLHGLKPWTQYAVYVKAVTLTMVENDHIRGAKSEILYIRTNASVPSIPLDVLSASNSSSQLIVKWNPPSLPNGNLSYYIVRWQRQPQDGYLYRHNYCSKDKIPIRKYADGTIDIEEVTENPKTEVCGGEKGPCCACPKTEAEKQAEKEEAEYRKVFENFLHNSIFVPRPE
Insulin-like growth factor 1 receptor (Homo sapiens), sequence (P08069 741-1367 limits assumed): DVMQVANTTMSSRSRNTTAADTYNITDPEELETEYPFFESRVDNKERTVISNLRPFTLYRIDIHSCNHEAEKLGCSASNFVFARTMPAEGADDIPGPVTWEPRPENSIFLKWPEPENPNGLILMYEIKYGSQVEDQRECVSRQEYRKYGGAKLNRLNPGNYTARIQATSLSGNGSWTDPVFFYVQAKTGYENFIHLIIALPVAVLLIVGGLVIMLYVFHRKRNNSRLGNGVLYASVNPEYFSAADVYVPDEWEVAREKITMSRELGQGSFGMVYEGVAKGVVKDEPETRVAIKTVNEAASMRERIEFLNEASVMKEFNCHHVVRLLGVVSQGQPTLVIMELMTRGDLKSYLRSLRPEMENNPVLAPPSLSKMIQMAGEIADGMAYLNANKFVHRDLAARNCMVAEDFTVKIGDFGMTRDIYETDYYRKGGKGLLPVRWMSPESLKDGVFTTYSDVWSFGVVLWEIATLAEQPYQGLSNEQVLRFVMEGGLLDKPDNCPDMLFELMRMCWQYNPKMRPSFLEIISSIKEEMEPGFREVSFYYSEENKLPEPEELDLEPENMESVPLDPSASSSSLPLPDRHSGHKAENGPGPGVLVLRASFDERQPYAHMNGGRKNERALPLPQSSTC

With `Nc1nc(Nc2ccc(S(N)(=O)=O)cc2)nn1C(=O)c1c(F)cccc1F`, the residual activity was found to be 11% in [1]; 82% in assay [2]; 34% in assay [3]; 15% in assay [4]; 4% in [5]; 6% in assay [6]. Further, the residual activity in assay [7] amounted to 2%; in assay [8], 18%; in [9] it was 4%; in assay [10], 72%; in [11] it was 19%; in assay [12] it was 105%. Further, the residual activity in assay [13] is 62%; in [14], 63%; in [15], 69%.
